# Measurements: ChEMBL document CHEMBL1961873, “Compounds: GSK PKIS; Assays: Nanosyn kinase panel” (2012)
# What was measured:
# [1] = biological target: Protein kinase C gamma type (Homo sapiens) (UniProt P05129); conditions: at 1 µM;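 also: each value is an averaged percent inhibition of the enzyme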
# [2] = biological target: T1, Protein kinase C iota type (Homo sapiens) (UniProt P41743); conditions: at 0.1 µM
# T1 sequence (whole entry): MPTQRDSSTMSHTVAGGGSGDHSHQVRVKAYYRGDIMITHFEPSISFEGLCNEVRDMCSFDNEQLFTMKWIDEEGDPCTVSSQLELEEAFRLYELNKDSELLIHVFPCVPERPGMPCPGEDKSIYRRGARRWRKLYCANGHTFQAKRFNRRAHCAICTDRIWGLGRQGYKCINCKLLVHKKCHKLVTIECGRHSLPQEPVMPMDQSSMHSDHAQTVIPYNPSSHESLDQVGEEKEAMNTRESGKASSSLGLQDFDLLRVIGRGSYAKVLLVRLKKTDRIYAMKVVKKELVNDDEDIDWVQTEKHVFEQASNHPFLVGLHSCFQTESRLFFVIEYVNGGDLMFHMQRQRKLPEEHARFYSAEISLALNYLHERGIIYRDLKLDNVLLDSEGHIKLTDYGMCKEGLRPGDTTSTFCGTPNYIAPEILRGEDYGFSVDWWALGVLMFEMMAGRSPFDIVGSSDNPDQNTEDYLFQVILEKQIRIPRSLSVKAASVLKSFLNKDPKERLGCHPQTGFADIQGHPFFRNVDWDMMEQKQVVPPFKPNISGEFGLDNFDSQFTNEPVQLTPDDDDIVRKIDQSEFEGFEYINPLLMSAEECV
# [3] = biological target: T1, Protein kinase C iota type (Homo sapiens); conditions: at 1 µM
# [4] = biological target: Protein kinase C theta type (Homo sapiens) (UniProt Q04759); conditions: at 0.1 µM
# [5] = biological target: Protein kinase C theta type (Homo sapiens) (UniProt Q04759); conditions: at 1 µM
# [6] = biological target: Protein kinase C beta type (Homo sapiens) (UniProt P05771); conditions: at 0.1 µM
# [7] = biological target: Protein kinase C beta type (Homo sapiens) (UniProt P05771); conditions: at 1 µM
# [8] = biological target: T2, Serine/threonine-protein kinase D1 (Homo sapiens) (UniProt Q15139); conditions: at 0.1 µM
# T2 sequence (whole entry): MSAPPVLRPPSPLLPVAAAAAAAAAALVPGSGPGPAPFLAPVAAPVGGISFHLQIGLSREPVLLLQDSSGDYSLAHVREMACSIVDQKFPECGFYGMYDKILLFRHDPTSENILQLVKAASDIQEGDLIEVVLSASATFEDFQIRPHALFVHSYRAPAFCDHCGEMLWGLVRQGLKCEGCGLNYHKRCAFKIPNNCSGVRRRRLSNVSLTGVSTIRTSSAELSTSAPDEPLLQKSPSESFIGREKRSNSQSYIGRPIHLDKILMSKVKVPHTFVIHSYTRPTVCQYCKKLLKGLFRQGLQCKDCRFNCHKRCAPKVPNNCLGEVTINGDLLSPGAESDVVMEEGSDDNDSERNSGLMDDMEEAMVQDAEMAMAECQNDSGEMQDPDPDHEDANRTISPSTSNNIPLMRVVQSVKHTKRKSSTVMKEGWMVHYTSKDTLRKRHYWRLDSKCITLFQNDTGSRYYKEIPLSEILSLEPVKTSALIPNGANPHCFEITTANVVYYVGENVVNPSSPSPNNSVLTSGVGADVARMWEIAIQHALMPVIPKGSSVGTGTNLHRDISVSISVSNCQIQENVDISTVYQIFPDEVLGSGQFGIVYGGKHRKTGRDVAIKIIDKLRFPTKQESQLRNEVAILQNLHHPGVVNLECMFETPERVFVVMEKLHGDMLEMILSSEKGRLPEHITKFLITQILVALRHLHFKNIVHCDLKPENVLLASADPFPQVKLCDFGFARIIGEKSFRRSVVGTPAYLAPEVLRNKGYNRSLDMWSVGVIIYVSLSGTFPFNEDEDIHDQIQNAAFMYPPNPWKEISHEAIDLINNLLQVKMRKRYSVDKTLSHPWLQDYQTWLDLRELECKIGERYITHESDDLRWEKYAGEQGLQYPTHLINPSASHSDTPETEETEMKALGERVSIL
# [9] = biological target: T2, Serine/threonine-protein kinase D1 (Homo sapiens); conditions: at 1 µM
# [10] = biological target: T3, Serine/threonine-protein kinase D2 (Homo sapiens) (UniProt Q9BZL6); conditions: at 0.1 µM
# T3 sequence (whole entry): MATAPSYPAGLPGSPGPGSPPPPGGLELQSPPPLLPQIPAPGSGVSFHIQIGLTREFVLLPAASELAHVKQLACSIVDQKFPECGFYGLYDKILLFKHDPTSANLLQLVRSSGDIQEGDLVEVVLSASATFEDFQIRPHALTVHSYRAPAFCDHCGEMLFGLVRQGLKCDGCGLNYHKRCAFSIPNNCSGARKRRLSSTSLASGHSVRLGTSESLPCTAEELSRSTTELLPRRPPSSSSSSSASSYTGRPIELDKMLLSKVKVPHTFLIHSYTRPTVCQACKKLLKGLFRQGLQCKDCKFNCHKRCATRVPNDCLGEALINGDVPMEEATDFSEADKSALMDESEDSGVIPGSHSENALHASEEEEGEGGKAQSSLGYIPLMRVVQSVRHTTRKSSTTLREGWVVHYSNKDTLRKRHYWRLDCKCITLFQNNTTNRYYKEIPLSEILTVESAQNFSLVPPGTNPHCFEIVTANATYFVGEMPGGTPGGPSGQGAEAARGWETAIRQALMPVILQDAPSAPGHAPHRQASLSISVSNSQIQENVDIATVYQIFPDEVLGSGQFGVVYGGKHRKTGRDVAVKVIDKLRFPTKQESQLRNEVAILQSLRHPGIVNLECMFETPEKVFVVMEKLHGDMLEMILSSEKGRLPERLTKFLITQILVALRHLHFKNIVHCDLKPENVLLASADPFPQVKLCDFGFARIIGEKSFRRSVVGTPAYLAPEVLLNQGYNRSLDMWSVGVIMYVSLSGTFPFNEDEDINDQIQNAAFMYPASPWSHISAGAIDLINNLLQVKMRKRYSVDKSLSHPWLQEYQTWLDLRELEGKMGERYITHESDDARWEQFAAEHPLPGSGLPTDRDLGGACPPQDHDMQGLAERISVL
# [11] = biological target: T3, Serine/threonine-protein kinase D2 (Homo sapiens); conditions: at 1 µM
# [12] = biological target: T4, Serine/threonine-protein kinase D3 (Homo sapiens) (UniProt O94806); conditions: at 0.1 µM
# T4 sequence (whole entry): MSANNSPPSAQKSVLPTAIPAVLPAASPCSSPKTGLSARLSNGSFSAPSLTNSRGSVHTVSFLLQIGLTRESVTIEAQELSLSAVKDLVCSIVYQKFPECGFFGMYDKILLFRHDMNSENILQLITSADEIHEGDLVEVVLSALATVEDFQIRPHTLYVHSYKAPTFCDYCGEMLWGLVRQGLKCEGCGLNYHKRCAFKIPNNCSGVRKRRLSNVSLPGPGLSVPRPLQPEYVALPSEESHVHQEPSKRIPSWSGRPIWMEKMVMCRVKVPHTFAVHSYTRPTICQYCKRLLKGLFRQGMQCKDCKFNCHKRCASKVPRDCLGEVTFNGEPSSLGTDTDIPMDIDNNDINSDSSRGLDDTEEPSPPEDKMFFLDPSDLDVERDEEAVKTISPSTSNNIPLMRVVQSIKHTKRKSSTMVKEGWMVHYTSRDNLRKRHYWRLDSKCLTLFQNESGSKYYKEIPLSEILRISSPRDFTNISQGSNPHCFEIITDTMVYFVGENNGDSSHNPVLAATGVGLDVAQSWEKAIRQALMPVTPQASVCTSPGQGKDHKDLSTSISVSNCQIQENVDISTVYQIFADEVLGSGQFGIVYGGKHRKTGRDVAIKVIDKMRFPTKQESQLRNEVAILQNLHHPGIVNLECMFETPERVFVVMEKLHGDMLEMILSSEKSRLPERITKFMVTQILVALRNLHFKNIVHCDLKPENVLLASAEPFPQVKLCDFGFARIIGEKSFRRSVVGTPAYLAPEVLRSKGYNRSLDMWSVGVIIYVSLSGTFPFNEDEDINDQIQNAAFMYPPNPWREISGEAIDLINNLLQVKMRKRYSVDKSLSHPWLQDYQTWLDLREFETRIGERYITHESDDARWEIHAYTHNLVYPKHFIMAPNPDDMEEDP
# [13] = biological target: T4, Serine/threonine-protein kinase D3 (Homo sapiens); conditions: at 1 µM
# [14] = biological target: T5, cGMP-dependent protein kinase 1 (Homo sapiens) (UniProt Q13976); conditions: at 0.1 µM
# T5 sequence (whole entry): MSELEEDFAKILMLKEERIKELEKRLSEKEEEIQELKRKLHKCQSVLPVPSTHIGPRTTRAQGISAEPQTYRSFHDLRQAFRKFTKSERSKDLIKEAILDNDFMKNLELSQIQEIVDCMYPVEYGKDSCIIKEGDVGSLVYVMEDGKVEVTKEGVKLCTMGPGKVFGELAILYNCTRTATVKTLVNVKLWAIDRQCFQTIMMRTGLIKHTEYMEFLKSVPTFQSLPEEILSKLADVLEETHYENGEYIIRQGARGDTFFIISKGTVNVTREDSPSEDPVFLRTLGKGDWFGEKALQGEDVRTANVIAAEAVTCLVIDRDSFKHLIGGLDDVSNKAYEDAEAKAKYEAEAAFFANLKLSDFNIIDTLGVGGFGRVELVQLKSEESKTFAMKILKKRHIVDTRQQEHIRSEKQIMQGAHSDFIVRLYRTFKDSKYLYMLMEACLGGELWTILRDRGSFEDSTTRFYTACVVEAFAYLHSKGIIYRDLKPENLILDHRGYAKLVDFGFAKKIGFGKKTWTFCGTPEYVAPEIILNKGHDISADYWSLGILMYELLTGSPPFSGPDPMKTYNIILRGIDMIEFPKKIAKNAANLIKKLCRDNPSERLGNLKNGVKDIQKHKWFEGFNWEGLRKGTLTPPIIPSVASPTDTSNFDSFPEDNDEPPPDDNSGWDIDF
# [15] = biological target: T5, cGMP-dependent protein kinase 1 (Homo sapiens); conditions: at 1 µM
# [16] = biological target: T6, cGMP-dependent protein kinase 2 (Homo sapiens) (UniProt Q13237); conditions: at 0.1 µM
# T6 sequence (whole entry): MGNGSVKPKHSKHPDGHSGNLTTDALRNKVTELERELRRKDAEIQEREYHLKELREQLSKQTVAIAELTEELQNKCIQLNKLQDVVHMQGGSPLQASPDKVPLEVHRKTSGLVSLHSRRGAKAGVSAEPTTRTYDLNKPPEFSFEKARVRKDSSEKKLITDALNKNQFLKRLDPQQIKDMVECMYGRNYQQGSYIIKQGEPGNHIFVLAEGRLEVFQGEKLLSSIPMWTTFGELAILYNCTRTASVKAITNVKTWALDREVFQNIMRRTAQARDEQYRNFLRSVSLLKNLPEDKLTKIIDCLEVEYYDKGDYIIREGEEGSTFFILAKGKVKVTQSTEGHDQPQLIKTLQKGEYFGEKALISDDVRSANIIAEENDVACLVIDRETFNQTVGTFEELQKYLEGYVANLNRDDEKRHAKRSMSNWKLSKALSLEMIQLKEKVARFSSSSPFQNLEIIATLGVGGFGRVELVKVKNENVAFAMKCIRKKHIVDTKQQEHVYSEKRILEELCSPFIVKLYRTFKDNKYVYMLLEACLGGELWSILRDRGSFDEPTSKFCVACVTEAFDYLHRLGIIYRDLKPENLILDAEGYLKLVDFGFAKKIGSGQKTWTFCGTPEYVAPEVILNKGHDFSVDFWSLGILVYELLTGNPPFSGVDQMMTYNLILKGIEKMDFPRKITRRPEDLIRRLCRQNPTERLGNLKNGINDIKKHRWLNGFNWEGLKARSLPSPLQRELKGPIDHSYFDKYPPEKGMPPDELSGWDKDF
# [17] = biological target: T6, cGMP-dependent protein kinase 2 (Homo sapiens); conditions: at 1 µM
# [18] = biological target: T7, cAMP-dependent protein kinase catalytic subunit PRKX (Homo sapiens) (UniProt P51817); conditions: at 0.1 µM
# T7 sequence (whole entry): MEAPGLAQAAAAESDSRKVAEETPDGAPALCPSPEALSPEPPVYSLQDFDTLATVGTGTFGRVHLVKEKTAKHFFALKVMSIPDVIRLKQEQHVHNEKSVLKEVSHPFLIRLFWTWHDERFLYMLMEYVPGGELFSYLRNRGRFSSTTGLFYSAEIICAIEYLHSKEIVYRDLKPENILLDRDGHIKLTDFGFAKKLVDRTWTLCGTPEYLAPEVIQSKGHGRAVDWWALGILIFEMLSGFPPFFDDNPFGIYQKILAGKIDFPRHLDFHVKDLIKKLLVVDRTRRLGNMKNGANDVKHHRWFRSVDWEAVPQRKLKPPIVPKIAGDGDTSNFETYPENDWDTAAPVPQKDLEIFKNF
# [19] = biological target: T7, cAMP-dependent protein kinase catalytic subunit PRKX (Homo sapiens); conditions: at 1 µM
# [20] = biological target: Rho-associated protein kinase 1 (Homo sapiens) (UniProt Q13464); conditions: at 0.1 µM;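 also: values are mean percent inhibition of ROCK1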
# Chain of Rho-associated protein kinase 1 (Homo sapiens) (Q13464 2-1354 limits assumed): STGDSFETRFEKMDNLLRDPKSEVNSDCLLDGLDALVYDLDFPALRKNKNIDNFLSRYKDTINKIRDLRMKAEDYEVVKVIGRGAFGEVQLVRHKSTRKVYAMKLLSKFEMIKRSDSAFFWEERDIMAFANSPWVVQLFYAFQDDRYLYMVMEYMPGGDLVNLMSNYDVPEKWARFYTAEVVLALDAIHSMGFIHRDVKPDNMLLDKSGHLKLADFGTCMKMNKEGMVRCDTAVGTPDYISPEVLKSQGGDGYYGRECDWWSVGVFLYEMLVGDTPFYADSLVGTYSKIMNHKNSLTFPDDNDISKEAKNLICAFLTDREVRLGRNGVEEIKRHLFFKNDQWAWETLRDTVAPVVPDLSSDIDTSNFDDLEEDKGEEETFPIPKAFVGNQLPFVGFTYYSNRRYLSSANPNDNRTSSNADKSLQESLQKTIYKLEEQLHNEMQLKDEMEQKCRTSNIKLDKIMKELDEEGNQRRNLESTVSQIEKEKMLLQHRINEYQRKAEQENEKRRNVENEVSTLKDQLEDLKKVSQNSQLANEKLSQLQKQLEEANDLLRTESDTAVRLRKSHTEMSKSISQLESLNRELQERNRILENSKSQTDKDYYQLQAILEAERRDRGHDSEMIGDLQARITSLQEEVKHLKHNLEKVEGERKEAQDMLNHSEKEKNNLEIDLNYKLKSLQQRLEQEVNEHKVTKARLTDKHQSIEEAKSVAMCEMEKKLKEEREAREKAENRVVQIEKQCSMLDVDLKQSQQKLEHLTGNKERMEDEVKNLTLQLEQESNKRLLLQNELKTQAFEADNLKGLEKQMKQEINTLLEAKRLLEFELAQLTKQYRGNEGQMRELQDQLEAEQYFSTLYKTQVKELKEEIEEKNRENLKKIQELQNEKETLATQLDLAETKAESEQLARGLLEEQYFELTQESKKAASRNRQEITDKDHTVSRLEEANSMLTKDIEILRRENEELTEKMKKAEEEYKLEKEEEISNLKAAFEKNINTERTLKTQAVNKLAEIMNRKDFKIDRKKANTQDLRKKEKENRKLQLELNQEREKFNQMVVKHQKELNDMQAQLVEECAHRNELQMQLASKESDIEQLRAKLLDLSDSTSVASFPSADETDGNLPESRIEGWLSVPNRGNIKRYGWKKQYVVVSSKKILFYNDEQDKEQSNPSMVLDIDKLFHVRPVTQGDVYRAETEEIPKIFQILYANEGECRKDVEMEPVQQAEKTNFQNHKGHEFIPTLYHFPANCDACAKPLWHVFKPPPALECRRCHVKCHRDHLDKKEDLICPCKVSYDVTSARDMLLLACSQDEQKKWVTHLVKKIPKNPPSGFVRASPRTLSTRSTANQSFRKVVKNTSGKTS
# Chain of Protein kinase C beta type (Homo sapiens) (P05771 2-671 limits assumed): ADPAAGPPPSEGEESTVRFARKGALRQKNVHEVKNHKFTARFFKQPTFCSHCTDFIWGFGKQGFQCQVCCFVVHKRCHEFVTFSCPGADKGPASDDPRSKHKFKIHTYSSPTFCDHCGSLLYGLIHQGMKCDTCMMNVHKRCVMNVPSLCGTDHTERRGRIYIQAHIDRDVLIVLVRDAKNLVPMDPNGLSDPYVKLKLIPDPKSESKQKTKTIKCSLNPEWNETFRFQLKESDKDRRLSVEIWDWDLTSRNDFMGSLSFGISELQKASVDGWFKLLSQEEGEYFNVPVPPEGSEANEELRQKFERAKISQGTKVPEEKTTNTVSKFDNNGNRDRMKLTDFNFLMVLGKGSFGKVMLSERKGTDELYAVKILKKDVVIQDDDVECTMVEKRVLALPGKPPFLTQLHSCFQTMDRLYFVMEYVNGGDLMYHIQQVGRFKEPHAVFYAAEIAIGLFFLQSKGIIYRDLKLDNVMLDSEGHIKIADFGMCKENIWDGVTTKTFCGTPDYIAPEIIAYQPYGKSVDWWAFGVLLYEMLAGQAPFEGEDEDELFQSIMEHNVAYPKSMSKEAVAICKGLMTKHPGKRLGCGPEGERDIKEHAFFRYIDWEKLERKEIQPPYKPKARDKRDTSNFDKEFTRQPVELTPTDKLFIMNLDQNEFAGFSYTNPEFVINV
# Chain of Protein kinase C theta type (Homo sapiens) (Q04759 whole entry, looked up): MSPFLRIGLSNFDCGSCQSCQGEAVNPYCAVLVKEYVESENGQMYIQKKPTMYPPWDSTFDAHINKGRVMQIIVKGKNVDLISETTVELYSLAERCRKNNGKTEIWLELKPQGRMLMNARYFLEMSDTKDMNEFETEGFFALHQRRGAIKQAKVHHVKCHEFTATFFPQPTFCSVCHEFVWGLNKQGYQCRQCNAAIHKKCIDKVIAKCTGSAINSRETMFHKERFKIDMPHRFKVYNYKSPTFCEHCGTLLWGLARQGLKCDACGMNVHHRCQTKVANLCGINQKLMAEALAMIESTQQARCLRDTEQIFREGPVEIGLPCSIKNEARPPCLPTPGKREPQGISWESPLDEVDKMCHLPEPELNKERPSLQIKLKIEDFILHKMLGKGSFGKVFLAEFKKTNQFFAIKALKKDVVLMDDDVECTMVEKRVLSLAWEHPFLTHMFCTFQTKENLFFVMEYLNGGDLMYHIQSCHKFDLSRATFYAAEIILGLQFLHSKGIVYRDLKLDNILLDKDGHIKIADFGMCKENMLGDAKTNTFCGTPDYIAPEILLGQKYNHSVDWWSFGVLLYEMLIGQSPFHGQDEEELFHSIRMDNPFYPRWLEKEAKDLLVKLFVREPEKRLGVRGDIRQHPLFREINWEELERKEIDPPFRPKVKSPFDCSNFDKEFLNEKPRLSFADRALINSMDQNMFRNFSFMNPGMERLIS
SMILES,inhibition [1] [%],inhibition [2] [%],inhibition [3] [%],inhibition [4] [%],inhibition [5] [%],inhibition [6] [%],inhibition [7] [%],inhibition [8] [%],inhibition [9] [%],inhibition [10] [%],inhibition [11] [%],inhibition [12] [%],inhibition [13] [%],inhibition [14] [%],inhibition [15] [%],inhibition [16] [%],inhibition [17] [%],inhibition [18] [%],inhibition [19] [%],inhibition [20] [%]
CC1=C(C(=O)Nc2ccc3[nH]ncc3c2)C(c2ccc(Cl)c(Cl)c2)CC(=O)N1 (centres undefined),-2.08,0.23,-0.03,0.6,5.07,0.17,0.61,0.89,4.46,1.41,5.98,1.11,9.26,10.1,50,5.19,34.7,14.8,59.2,68.6
CC(=O)Nc1cccc(C#Cc2cncnc2Nc2ccc(OCc3cccc(F)c3)c(Cl)c2)n1,1.63,0.57,-0.05,1.96,3.96,2.66,2.15,-0.03,-2.44,-1.45,-0.67,-1.15,-1.81,2.8,3.25,3.49,6.99,1.81,5.08,1.28
CC1=C(C(=O)Nc2ccc3[nH]ncc3c2)C(c2ccc3ccccc3c2)CC(=O)N1 (centres undefined),2.79,1.06,0.77,1.49,3,0.83,1.67,2.78,9.17,2.02,6.67,3.48,8.7,12.8,53.3,12.6,53.3,33.7,75.3,
CC(C)=Cc1cccc2c1/C(=N/Nc1ccc(S(N)(=O)=O)cc1)C(=O)N2,1.25,0.62,0.09,1.24,6.89,0.32,1.68,2.84,13.5,-0.05,12.2,1.39,8.68,1.14,4.69,1.13,7.29,1.11,1.36,1.3
